Assay outcomes (PubChem)
Compounds with a hit are over-represented: about 2.4% of the library has one in this group of screens.
ABHD5 PLIN5 PPI = ABHD5-PLIN5 interaction inhibitors, primary screen, cell lysate, split luciferase complementation, luminescence; Perilipin-5 (Homo sapiens) + 1-acylglycerol-3-phosphate O-acyltransferase ABHD5 (Homo …; Split G. princeps luciferase complementation, 4 h; inhibition, % at 4 µM; hit rate 0.78% among 360,000; AID 602281, 2012;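 active = inhibition above the mean inhibition across every tested compound plus 3 SD, cut at about 22% in these data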;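 also: 0% = DMSO only wells and the 100% control is not disclosed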
NOD2-RIPK2 inh = NOD2-RIPK2 binding disruptors in cells, primary screen, fluorescence, CHO cells, BLA complementation. inhibition, % at 4.98 µM. AID 624267, 2012. CCF4 ratio. hit rate 0.38% among 360,000. Receptor-interacting serine/threonine-protein kinase 2 (Homo sapiens), O43353; in the data active = inhibition above about 21%;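 also: 0% = vehicle only and 100% = reference blocker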
Target sequence (O43353 whole entry, looked up): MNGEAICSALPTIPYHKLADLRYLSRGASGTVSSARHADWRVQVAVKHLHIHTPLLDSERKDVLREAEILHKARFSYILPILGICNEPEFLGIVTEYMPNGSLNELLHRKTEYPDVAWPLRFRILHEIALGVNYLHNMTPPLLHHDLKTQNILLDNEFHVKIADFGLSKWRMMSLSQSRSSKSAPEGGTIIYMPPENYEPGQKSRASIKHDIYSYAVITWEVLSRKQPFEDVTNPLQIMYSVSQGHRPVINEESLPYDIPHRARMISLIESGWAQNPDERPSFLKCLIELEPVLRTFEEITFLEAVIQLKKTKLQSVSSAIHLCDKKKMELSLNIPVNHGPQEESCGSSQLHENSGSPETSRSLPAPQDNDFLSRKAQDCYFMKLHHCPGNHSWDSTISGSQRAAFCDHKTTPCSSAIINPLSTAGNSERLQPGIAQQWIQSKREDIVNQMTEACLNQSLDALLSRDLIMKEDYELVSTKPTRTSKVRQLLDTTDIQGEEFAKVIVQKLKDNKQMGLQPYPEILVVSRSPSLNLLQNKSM
TLR9-MyD88 inh = inhibitors of TLR9-MyD88 association in cells, primary screen, cell-based, CHO, BLA complementation, fluorescence | Toll-like receptor 9 (Homo sapiens) + Myeloid differentiation primary response protein … | CCF4 FRET ratio | inhibition, % at 4.98 µM | hit rate 0.21% among 340,000 | AID 504734, 2011;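 active = inhibition above the mean over all tested compounds plus 3 SD, cut at about 21% in these data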;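 also: 0% = DMSO only wells and 100% = clavulanate BLA inhibitor control wells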
TLR4 MyD88 comp = inhibitors of TLR4-MyD88 association in cells, primary screen, cell-based, HeLa CL3-4, BLA complementation, FRET ratio; Toll-like receptor 4 (Homo sapiens) + Myeloid differentiation primary response protein …; HeLa CL3-4 TLR4/MyD88 BLA complementation; inhibition, % at 8.4 µM; hit rate 0.18% among 200,000; in the data active = inhibition above about 25%;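 also: 0% = vehicle and 100% = reference inhibitor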
m5-HT2A agonist = mouse Htr2a agonists via beta-arrestin recruitment, primary screen, cell-based, luminescence; AID 624169, 2012; hit rate 0.66% among 360,000; CHO-K1 mHTR2A beta-arrestin complementation; percent of 30 µM serotonin response; 5-hydroxytryptamine receptor 2A (Mus musculus), P35363; activation, % at 7.6 µM;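 active = activation above a run cutoff, the mean activation of all tested compounds plus 3 SD, cut at about 14% in these data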;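 also: 0% = plate median of compound wells and 100% = 30 µM serotonin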
CRFBP-R2 block = antagonists of CRF-BP/CRF-R2 complex, primary screen, cell-based, HEK293, calcium dye fluorescence, uHTS | CRF-induced calcium fluorescence | inhibition, % at 11.8 µM | hit rate 0.59% among 350,000;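 active = inhibition of the ligand-induced calcium signal above about 50% at the single tested concentration, limit read from the data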
ABHD5-PLIN5 conf = ABHD5-PLIN5 interaction inhibitors, confirmation, biochemical, luminescence; shares compounds with ABHD5 PLIN5 PPI; inhibition, % at 4 µM; hit rate 67% among 2,200; AID 651612, 2012; in the data active = inhibition above about 23%;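 also: 0% = DMSO vehicle wells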
HNF4 counter = HNF4 dimerization inhibitors, counter-screen for ABHD5-PLIN5 interaction inhibitor project, biochemical, split-luciferase complementation, luminescence. shares compounds with ABHD5 PLIN5 PPI. inhibition, % at 4 µM. hit rate 77% among 2,200;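 active = mean inhibition across replicate wells exceeding the computed hit threshold, cut at about 13% in these data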;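 also: light from luciferase halves that rejoin when HNF4 fusion proteins dimerize; 0% = DMSO only wells and the 100% control is not given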
* hit, by the source's call; / = not tested or not shown; ! = not active in a repeat.

SMILES | ABHD5 PLIN5 PPI | NOD2-RIPK2 inh | TLR9-MyD88 inh | TLR4 MyD88 comp | m5-HT2A agonist | CRFBP-R2 block | ABHD5-PLIN5 conf | HNF4 counter
CN(C)CCNC(=O)c1ccc(COc2ccc(Cl)cc2Cl)cc1 | 27* | 13 | 0 | -5 | -8 | -8 | 15 | 2
Cc1ccc(C(=O)Nc2ccccc2C(=O)N2CCCCC2C)cc1 (stereo not given) | 106* | -10 | -5 | / | 1 | -8 | -1 | 5
COc1ccc(-c2nc(-c3ccccc3OC)no2)cc1OC | -6 | -13 | 1 | 5 | 0 | -4 | / | /
Cc1cc(C)n(C(=O)CCNC(=O)c2ccccc2Br)n1 | 0 | 10 | 3 | -4 | 4 | 18 | / | /
COc1ccc(OCc2n(CC(=O)OC3CC(C)CCC3C(C)C)c3ccccc3[n+]2C)cc1 (stereo not given) | 39* | -4 | 2 | / | -6 | -17 | 14 | 9
N#C/C(=C/c1ccc(N2CCOCC2)o1)c1nc2ccccc2[nH]1 | 27* | 8 | 15 | 4 | 0 | -99 | 32* | 50*
CCCCNC(=O)C1(C)CCCCN1C(=O)c1cc(C#N)cs1 (stereo not given) | -10 | -4 | / | / | 2 | / | / | /
Clc1ccccc1OCc1nnc(-c2ccccc2Br)o1 | -3 | -4 | -1 | -3 | -4 | 9 | / | /
COc1ccc(CN2C[C@@H](CO)O[C@@H](n3cnc4c(NCc5ccncc5)ncnc43)C2)cc1 | 14 | -3 | / | / | 6 | / | / | /
COc1ccc2c(c1)C(c1ccc([N+](=O)[O-])cc1)=NNC(c1ccco1)=N2 | 4 | 10 | 6 | 1 | 0 | 32 | / | /
CCn1c2ccccc2c2cc(NC(=O)CSc3nnc(C4CC4)n3Cc3ccco3)ccc21 | 31* | -1 | 2 | 5 | -3 | -28 | 11 | 25*
N#C/C(=C\c1ccc(N2CCOCC2)o1)c1ccccc1 | 76* | 13 | 11 | 14 | 1 | 35 | 37* | 101*
CC(=O)Nc1ccc2nc(SCC(=O)N3CCOCC3)sc2c1 | 2 | 0 | 4 | -14 | -2 | 5 | / | /
CCOc1cc(OCC)cc(C(=O)N2CCC[C@@H]2C(=O)N2CCC[C@@H]2C(=O)NCc2ccccc2Cl)c1 | 0 | -9 | / | / | 7 | / | / | /
CC1(C)CC(=O)C=C(c2cccc(OC(=O)c3ccc(-c4ccccc4)cc3)c2)C1=O | 1 | -2 | -7 | / | 2 | 2 | / | /
CC1=CC(C)(C)N2C(=O)C(=O)c3cc(OC(=O)c4ccco4)cc1c32 | -2 | 15 | / | 8 | -1 | -15 | / | /
COc1cccc(Nc2nc(C(N)Cc3ccc(Cl)cc3)cs2)n1 (stereo not given) | -9 | -3 | / | / | 1 | / | / | /
Cc1cc(C)c2c(=O)n(CC(=O)N3CCC(N4CCCCC4)CC3)sc2n1 | 34* | -3 | -3 | 9 | 6 | -14 | 33* | 98*
COc1ccc([N+](=O)[O-])cc1NC(=O)C(C)OC(=O)Cc1ccc(OC)c(OC)c1 (stereo not given) | 2 | -2 | -3 | / | -1 | 17 | / | /
COc1cc(NC(=O)COC(=O)CCc2nc3ccccc3c(=O)[nH]2)cc(OC)c1 | 3 | 7 | 9 | / | -4 | -3 | / | /
Cc1ccc(S(=O)(=O)/C(C#N)=C/c2c[nH]c3ccccc23)cc1 | 2 | 13 | 3 | -7 | -1 | -9 | / | /
Cc1ccccc1Nc1nc2nonc2nc1N1CCOCC1 | 25* | -6 | 4 | -1 | 4 | -1 | 1 | 2
Cc1cc2oc(=O)sc2cc1NS(=O)(=O)c1cccc2cccnc12 | -11 | -3 | -4 | / | 14 | 15 | / | /
CCOC(=O)c1c(NC(=O)/C=C/C(=O)O)sc(C)c1-c1ccc(C(C)(C)C)cc1 | 35* | -4 | 11 | 5 | 6 | 0 | 71* | 27*
COc1ccccc1C(=O)Nc1sc(C(=O)N2CCCC2)c(C)c1C#N | 60* | -4 | -2 | 0 | -3 | -10 | 3 | 2
SMILES | ABHD5 PLIN5 PPI | NOD2-RIPK2 inh | TLR9-MyD88 inh | TLR4 MyD88 comp | m5-HT2A agonist | CRFBP-R2 block | ABHD5-PLIN5 conf | HNF4 counter
COCC1=C(C(=O)OC)C(c2ccco2)n2ncnc2N1 (stereo not given) | 38* | -6 | / | / | 2 | 0 | -3 | 9
CC1=CC(C)(C)Nc2ccc(OC(=O)C(C)N3C(=O)c4ccccc4C3=O)cc21 (stereo not given) | 58* | 5 | -6 | -3 | -4 | -13 | 90* | 24*
Cn1cc(C(=O)c2ccc(Cl)cc2Cl)cc1C(=O)N/N=C(\N)COc1ccc(F)cc1 | 4 | -12 | -7 | 8 | -5 | 3 | / | /
CC(/C=C/c1ccccc1)=N\NC(=O)c1ccc2c(c1)OCCO2 | -5 | -3 | -2 | -9 | -6 | 5 | / | /
CC(C)C[C@H]1CNC(=S)N1C[C@H]1CCCN1C[C@H](Cc1ccc(O)cc1)N1C[C@H](Cc2ccc(O)cc2)N(CCc2ccccc2)C1=S | 23* | -12 | / | / | -5 | / | 8 | 2
COCCN(C)Cc1nc(C(c2ccccc2)c2ccccc2)no1 | -10 | -3 | 15 | / | 2 | 16 | / | /
COC(C/C=C\[C@H](O)COCc1ccccc1)OC | 3 | -4 | -10 | / | -3 | 8 | / | /
CCCCCCCCN1[C@@H](CC(=O)O)c2cc(C(F)(F)F)ccc2S1(=O)=O | 30* | 10 | 7 | / | -3 | -7 | 33* | 16*
Cc1cc(O)c(Sc2ccc(Cl)cc2)c(=O)[nH]1 | 4 | -18 | 7 | / | -1 | 1 | / | /
Cc1ccnc(SCC(=O)N2CCN(c3ccccc3)CC2)n1 | 3 | -4 | 8 | 7 | -2 | -6 | / | /
COc1cc(O)c(C(=O)/C=C/c2ccccc2)c(OC)c1 | 27* | 4 | -13 | / | -4 | -12 | 50* | 44*
CC(=O)N1N=C(c2ccc(Cl)cc2)CC1c1ccc([N+](=O)[O-])cc1 (stereo not given) | 0 | -10 | 5 | / | 5 | -3 | / | /
O=C(C[C@H]1C[C@H](C(=O)N2CCOCC2)[C@@]2(CCC3CCCC3)c3[nH]c4cc(-c5ccco5)ccc4c3CCN2C1=O)NCC12CC3CC(CC(C3)C1)C2 | 4 | 3 | -3 | / | 1 | 9 | / | /
Cc1ccc2c(c1C)-c1c(ccc(C)c1C)C(=O)C2=O | 52* | 6 | -7 | / | 0 | -21 | 43* | 69*
COc1cccc(-c2sc3ccccc3c2-c2ccc(OCCN(C)C)cc2)c1 | 30* | 13 | 8 | / | -5 | -16 | 20 | 0
O=C(O)C(C(=O)/C=C/c1ccco1)=C1SCCS1 | 45* | -3 | 9 | -3 | -1 | 15 | 21 | 31*
